Reference: the antibiotic and cytotoxicity screens of Wong et al. (2023)
Among all 39,000 compounds or so, about 3,300 (8.5%) were called active. The sample holds actives, similar compounds and a random draw of the others, so the mix is not that of the screen.

tested on: HepG2; assay: cytotoxicity call (relative viability < 0.9); conditions: 10 µM

Question: How did the cytotoxicity call turn out when `CCCN1C[C@@H](C)[C@H](OC)CN(C)C(=O)c2cc(NS(=O)(=O)c3cn(C)cn3)ccc2OC[C@@H]1C` was run?
Answer: inactive

Question: How did the cytotoxicity call turn out when `COCCOC(=O)N1C(=O)[C@@]2(c3cc(C#CCC(C(=O)OC)C(=O)OC)ccc31)[C@H](C(=O)N1CCCCCCC1)[C@H]1C(=O)O[C@H](c3ccccc3)[C@H](c3ccccc3)N1[C@@H]2c1ccc(OCCO)cc1` was run?
Answer: inactive

Question: How did the cytotoxicity call turn out when `C[C@H]1CCCCO[C@H](CN(C)C(=O)Nc2ccc(C(F)(F)F)cc2)[C@@H](C)CN([C@@H](C)CO)C(=O)c2cc(NS(=O)(=O)c3ccccc3)ccc2O1` was run?
Answer: active

Question: How did the cytotoxicity call turn out when `CN1C(=O)c2cc(NC(=O)c3ccno3)ccc2OC[C@H]2O[C@@H](CC(=O)NC3Cc4ccccc4C3)CC[C@@H]21` was run?
Answer: inactive

Question: For `CN(C)CC(=O)N[C@@H]1CC[C@H](CCNC(=O)C2CC2)O[C@@H]1CO`, which cytotoxicity call is on record?
Answer: inactive

Question: For `C[C@H]1COC(=O)[C@@H](Cc2ccc(F)cc2)CCC=CC[C@@H](CC(=O)N[C@@H](CO)Cc2ccccc2)C(=O)N1`, which cytotoxicity call is on record?
Answer: inactive

Question: With `NS(=O)(=O)C#Cc1ccccc1` as the molecule, how does the cytotoxicity call read?
Answer: active

Question: `C[C@H]1CN([C@@H](C)CO)C(=O)CCCn2nncc2CO[C@H]1CN(C)S(=O)(=O)c1ccc(-n2cccn2)cc1` was tested. Which cytotoxicity call did it give?
Answer: inactive

Question: With `CC(C)NC(=O)Nc1ccc2c(c1)C(=O)N([C@H](C)CO)C[C@@H](C)[C@H](CN(C)Cc1ccc(C(F)(F)F)cc1)OCCCC[C@H](C)O2` as the molecule, how does the cytotoxicity call read?
Answer: active

Question: How did the cytotoxicity call turn out when `O=c1cc(-c2ccccc2)oc2cc(O)ccc12` was run?
Answer: inactive

Question: For `Cc1noc(C)c1NC(=O)N(C)C[C@H]1OCCCC[C@@H](C)Oc2ccc(NS(=O)(=O)c3ccc(F)cc3)cc2C(=O)N([C@@H](C)CO)C[C@H]1C`, which cytotoxicity call is on record?
Answer: inactive

Question: Which cytotoxicity call does the source give for `C[C@@H]1CCCCO[C@H](CN(C)Cc2ccc(C(=O)O)cc2)[C@@H](C)CN([C@H](C)CO)C(=O)c2cc(NC(=O)Nc3ccccc3)ccc2O1` here?
Answer: inactive

Question: With `CN(C)CC(=O)N[C@@H]1C=C[C@H](CC(=O)NCCN2CCCCC2)O[C@H]1CO` as the molecule, how does the cytotoxicity call read?
Answer: inactive

Question: For `C[C@H]1CN([C@@H](C)CO)C(=O)c2cc(NS(=O)(=O)c3ccccc3)ccc2O[C@H]1CN(C)Cc1ccc(Cl)c(Cl)c1`, which cytotoxicity call is on record?
Answer: inactive

Question: How did the cytotoxicity call turn out when `O=C(C[C@@H]1CC[C@@H]2[C@H](COC[C@@H](O)CN2C(=O)c2ccc(F)cc2)O1)NCCCN1CCOCC1` was run?
Answer: inactive

Question: Which cytotoxicity call does the source give for `CS(=O)(=O)Nc1ccc([N+](=O)[O-])cc1Oc1ccccc1` here?
Answer: inactive

Question: `C[C@@H]1CCCCO[C@@H](CN(C)Cc2ccccc2)[C@H](C)CN([C@@H](C)CO)C(=O)c2cc(NC(=O)Nc3ccccc3)ccc2O1` was tested. Which cytotoxicity call did it give?
Answer: active

Question: For `C[C@@H]1CCCCO[C@@H](CN(C)S(=O)(=O)c2ccc(Cl)cc2)[C@@H](C)CN([C@@H](C)CO)C(=O)c2cc(NC(=O)c3ccccc3)ccc2O1`, which cytotoxicity call is on record?
Answer: inactive

Question: How did the cytotoxicity call turn out when `C[C@H]1CCCCO[C@H](CN(C)CC2CCCCC2)[C@@H](C)CN([C@@H](C)CO)C(=O)c2cc(NC(=O)Nc3ccccc3)ccc2O1` was run?
Answer: inactive

Question: How did the cytotoxicity call turn out when `COc1ccc(CN(C)C[C@H]2Oc3ccc(NC(=O)Nc4cccc5ccccc45)cc3C(=O)N([C@@H](C)CO)C[C@@H]2C)cc1` was run?
Answer: inactive

Question: Which cytotoxicity call does the source give for `CC(C)(C)S(=O)N1Cc2cc(C(=O)NCc3ccc4c(c3)OCO4)nc(-c3cccc(-c4cccc(F)c4)c3)c2[C@@H]1CCO` (stereo partly drawn) here?
Answer: active

Question: With `C[C@@H]1CN([C@H](C)CO)S(=O)(=O)c2ccc(C#Cc3cccc(F)c3)cc2O[C@H]1CN(C)S(=O)(=O)c1ccccc1F` as the molecule, how does the cytotoxicity call read?
Answer: inactive

Question: How did the cytotoxicity call turn out when `C[C@@H]1CCCCO[C@@H](CN(C)Cc2ccc3c(c2)OCO3)[C@@H](C)CN([C@H](C)CO)C(=O)c2cc(NS(=O)(=O)c3ccc(F)cc3)ccc2O1` was run?
Answer: active

Question: `NCc1ccc2c(c1)CCO2` was tested. Which cytotoxicity call did it give?
Answer: inactive

Question: For `C[C@@H]1CN([C@@H](C)CO)C(=O)c2cc(NS(=O)(=O)c3ccc(Cl)cc3)ccc2O[C@@H](C)CCCCO[C@@H]1CN(C)S(=O)(=O)c1ccc(Cl)cc1`, which cytotoxicity call is on record?
Answer: active

Question: For `C[C@@H]1CCCCO[C@H](CN(C)S(=O)(=O)c2cn(C)cn2)[C@@H](C)CN([C@H](C)CO)C(=O)c2cc(N(C)C)ccc2O1`, which cytotoxicity call is on record?
Answer: inactive

Question: For `C[C@H](CO)N1C[C@H](C)[C@@H](CN(C)S(=O)(=O)c2cccs2)Oc2ccc(NC(=O)Nc3cccc4ccccc34)cc2C1=O`, which cytotoxicity call is on record?
Answer: inactive

Question: How did the cytotoxicity call turn out when `CCN1C[C@]23CN(C(=O)c4ccn[nH]4)C[C@@H](C[C@H]2S1(=O)=O)O3` was run?
Answer: inactive

Question: With `C[C@H]1CCCCO[C@@H](CN(C)C(=O)Nc2ccccc2)[C@@H](C)CN([C@@H](C)CO)C(=O)c2cc(NC(=O)Nc3ccccc3)ccc2O1` as the molecule, how does the cytotoxicity call read?
Answer: inactive

Question: For `C[C@H](CO)N1C[C@H](C)[C@H](CN(C)Cc2ccc(C(F)(F)F)cc2)Oc2ccc(NC(=O)Nc3cccc4ccccc34)cc2C1=O`, which cytotoxicity call is on record?
Answer: active

Question: How did the cytotoxicity call turn out when `COc1cccc(S(=O)(=O)N(C)C[C@@H]2Oc3cc(C4=CCCC4)ccc3S(=O)(=O)N([C@@H](C)CO)C[C@H]2C)c1` was run?
Answer: inactive

Question: For `CNC[C@@H]1OCCCC[C@H](C)Oc2ccc(NS(=O)(=O)c3cn(C)cn3)cc2C(=O)N([C@@H](C)CO)C[C@@H]1C`, which cytotoxicity call is on record?
Answer: inactive

Question: With `C[C@H]1CN([C@@H](C)CO)C(=O)Cc2cc(NS(=O)(=O)c3ccc(F)cc3)ccc2O[C@H]1CN(C)S(=O)(=O)c1ccccc1` as the molecule, how does the cytotoxicity call read?
Answer: inactive

Question: Which cytotoxicity call does the source give for `CC=C(C)C(=O)OC1C(OC(C)=O)C2(CO)C(O)CC3(C)C(=CCC4C5(C)CCC(OC6OC(C(=O)O)C(OC7OC(CO)C(O)C(O)C7O)C(O)C6OC6OC(CO)C(O)C(O)C6O)C(C)(CO)C5CCC43C)C2CC1(C)C` (stereo not drawn) here?
Answer: active

Question: Which cytotoxicity call does the source give for `CCS(=O)(=O)N1CC[C@]2(CC1)CN([C@@H](CO)c1[nH]c3cc(ccc3c12)OC)C(=O)Cc1ccccn1` here?
Answer: inactive

Question: How did the cytotoxicity call turn out when `CC(C)NC(=O)N(C)C[C@@H]1Oc2ccc(NS(=O)(=O)c3ccc(Cl)cc3)cc2CC(=O)N([C@@H](C)CO)C[C@H]1C` was run?
Answer: inactive

Question: For `COCC#Cc1cnc2c(c1)C(=O)N([C@H](C)CO)C[C@@H](C)[C@H](CN(C)C(C)=O)O2`, which cytotoxicity call is on record?
Answer: inactive

Question: For `C[C@H]1CN([C@@H](C)CO)C(=O)c2cccc(NC(=O)Nc3ccc4c(c3)OCO4)c2O[C@@H]1CN(C)S(=O)(=O)c1cn(C)cn1`, which cytotoxicity call is on record?
Answer: inactive

Question: How did the cytotoxicity call turn out when `Nc1cccc(OCc2ccccc2)c1` was run?
Answer: inactive

Question: `COc1ccc(S(=O)(=O)N(C)C[C@H]2Oc3ccc(NC(=O)c4ccncc4)cc3C(=O)N([C@@H](C)CO)C[C@@H]2C)cc1` was tested. Which cytotoxicity call did it give?
Answer: inactive

Question: `C[C@H]1CN([C@@H](C)CO)C(=O)c2cccc(NC(=O)c3ccncc3)c2O[C@@H]1CN(C)Cc1ccc(Oc2ccccc2)cc1` was tested. Which cytotoxicity call did it give?
Answer: inactive

Question: For `CC(=O)OC1CC2C(C)(C)C(O)CCC2(C)C2CCC3(C)C(c4ccoc4)OC(=O)C4OC43C12C` (stereo not drawn), which cytotoxicity call is on record?
Answer: inactive

Question: Which cytotoxicity call does the source give for `COc1c(N2CC3CCCNC3C2)c(F)cc2c(=O)c(C(=O)O)cn(C3CC3)c12.Cl` (stereo not drawn) here?
Answer: inactive

Question: With `COc1ccc(NC(=O)Nc2ccc3c(c2)C(=O)N([C@@H](C)CO)C[C@H](C)[C@H](CN(C)C(=O)Nc2ccc4c(c2)OCO4)OCCCC[C@H](C)O3)cc1` as the molecule, how does the cytotoxicity call read?
Answer: inactive

Question: With `COc1ccc(S(=O)(=O)N(C)C[C@@H]2Oc3ccc(NS(=O)(=O)c4cn(C)cn4)cc3C(=O)N([C@H](C)CO)C[C@@H]2C)cc1` as the molecule, how does the cytotoxicity call read?
Answer: inactive

Question: Which cytotoxicity call does the source give for `C[C@@H]1CC=CC[C@H](c2cccc(Cl)c2)NC(=O)[C@@H](Cc2ccccc2)N(C)C(=O)c2ccccc2O1` here?
Answer: inactive

Question: With `C[C@@H]1CN([C@@H](C)CO)S(=O)(=O)c2ccc(C#CCC3CCCC3)cc2O[C@H]1CN(C)C(=O)c1cnccn1` as the molecule, how does the cytotoxicity call read?
Answer: inactive

Question: Which cytotoxicity call does the source give for `COc1ccc(S(=O)(=O)N(C)C[C@H]2Oc3ccc(NC(=O)CCCN(C)C)cc3C(=O)N([C@H](C)CO)C[C@@H]2C)cc1` here?
Answer: inactive

Question: `COc1ccccc1NC(=O)N(C)C[C@H]1Oc2ncc(Br)cc2C(=O)N([C@H](C)CO)C[C@H]1C` was tested. Which cytotoxicity call did it give?
Answer: inactive

Question: `C[C@H](CO)N1C[C@H](C)[C@H](CN(C)Cc2ccc(Oc3ccccc3)cc2)Oc2ccc(NS(=O)(=O)c3ccc(F)cc3)cc2CC1=O` was tested. Which cytotoxicity call did it give?
Answer: active

Question: With `CCCCCCCCCCCCCCCC[N+](C)(C)C` as the molecule, how does the cytotoxicity call read?
Answer: active

Question: How did the cytotoxicity call turn out when `C[C@@H]1CCCCO[C@H](CN(C)Cc2ccc(C(=O)O)cc2)[C@H](C)CN([C@@H](C)CO)C(=O)c2cc(NS(=O)(=O)c3ccc(Cl)cc3)ccc2O1` was run?
Answer: inactive

Question: Which cytotoxicity call does the source give for `CN1CCN(C(=O)Cn2cc(-c3ccc(C(=O)NO)cc3)nn2)CC1` here?
Answer: inactive

Question: Which cytotoxicity call does the source give for `Cc1noc(C)c1NC(=O)N(C)C[C@@H]1Oc2ccc(NC(=O)NC(C)C)cc2CC(=O)N([C@@H](C)CO)C[C@@H]1C` here?
Answer: inactive

Question: With `C1CC(N2CCNCC2)C1` as the molecule, how does the cytotoxicity call read?
Answer: inactive

Question: `Cc1ccc(S(=O)(=O)Nc2ccc3c(c2)C(=O)N([C@H](C)CO)C[C@@H](C)[C@@H](CN(C)CC2CCCCC2)OCCCC[C@H](C)O3)cc1` was tested. Which cytotoxicity call did it give?
Answer: active

Question: `C[C@H]1CN([C@@H](C)CO)C(=O)c2cccc(NC(=O)c3ccc(-c4nccs4)cc3)c2O[C@@H]1CN(C)Cc1ccc(-c2ccccc2)cc1` was tested. Which cytotoxicity call did it give?
Answer: inactive

Question: Which cytotoxicity call does the source give for `CO[C@@H]1CN(C)C(=O)c2ccc(NS(C)(=O)=O)cc2OC[C@@H](C)N(C(=O)c2ccc3c(c2)OCO3)C[C@@H]1C` here?
Answer: inactive

Question: For `CCNC(=O)C[C@H]1C=C[C@@H](NC(=O)C2CC2)[C@@H](CO)O1`, which cytotoxicity call is on record?
Answer: inactive

Question: For `C[C@@H]1CCCCO[C@@H](CN(C)S(=O)(=O)c2ccc(Cl)cc2)[C@@H](C)CN([C@@H](C)CO)C(=O)c2cc(NC(=O)NC3CCCCC3)ccc2O1`, which cytotoxicity call is on record?
Answer: active

Question: For `COC(=O)C1=C2CC[C@H](CO)NC(=O)N[C@H](Cc3ccccc3)C(=O)NCc3cn(nn3)C[C@H](Cc3ccccc3)NC(=O)c3oc(c(C(=O)OC)c3C(=O)OC)CC[C@H](CO)NC(=O)N[C@H](Cc3ccccc3)C(=O)NCc3cn(nn3)C[C@H](Cc3ccccc3)NC(=O)C(=C1C(=O)OC)O2`, which cytotoxicity call is on record?
Answer: inactive

Question: How did the cytotoxicity call turn out when `COc1ccc(CN(C)C[C@H]2OCCCC[C@@H](C)Oc3ccc(NC(=O)Cc4ccccc4)cc3C(=O)N([C@H](C)CO)C[C@H]2C)cc1` was run?
Answer: inactive

Question: How did the cytotoxicity call turn out when `Cc1ccc(S(=O)(=O)N2C[C@@H](O)COC[C@H]3O[C@H](CC(=O)NCc4ccc(C(F)(F)F)cc4)CC[C@@H]32)cc1` was run?
Answer: inactive

Question: `C[C@@H]1CCCCO[C@@H](CN(C)CC2CC2)[C@@H](C)CN([C@H](C)CO)C(=O)c2cc(NC(=O)Nc3cccc4ccccc34)ccc2O1` was tested. Which cytotoxicity call did it give?
Answer: inactive

Question: With `CC(=O)O[C@H]1C[C@@H]2CC[C@@H]3[C@H](CC[C@@]4(C)[C@H]3C[C@H]([N+]3(C)CCCCC3)[C@@H]4OC(C)=O)[C@@]2(C)C[C@@H]1N1CCCCC1` as the molecule, how does the cytotoxicity call read?
Answer: inactive

Question: For `C[C@@H]1CCCCO[C@@H](CN(C)Cc2ccc3c(c2)OCO3)[C@H](C)CN([C@H](C)CO)C(=O)c2cc(NS(=O)(=O)c3ccccc3)ccc2O1`, which cytotoxicity call is on record?
Answer: active

Question: Which cytotoxicity call does the source give for `C[C@@H]1CN([C@@H](C)CO)C(=O)c2cc(NC(=O)CCCCCC(=O)Nc3ccccc3N)ccc2O[C@@H](C)CCCCO[C@@H]1CN(C)S(=O)(=O)c1ccc(Cl)cc1` here?
Answer: inactive
